Hits are enriched below; roughly 4.8% of the tested compounds scored in any of these assays.
SMARCA2 activ: increases SMARCA2 function in MMTV reporter cells; actives 1% (n = 370,000); MG213 cells, MMTV-luciferase reporter, dexamethasone, overnight; activation, % at 9.1 µM; in the data active means activation above about 7.8%;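 further: 0% = vehicle wells and 100% = reference activator wells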
hgDAF-12 ag: hgDAF-12 agonism, primary luciferase screen; activation, % at 6.8 µM; actives 1.8% (n = 370,000); AID 687014; HEK293 GAL4-hgDAF12 UAS-luciferase reporter, agonist luminescence; normalized to butyrate control;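 active means activation above a cutoff set at the mean of all screened compounds plus 3 SD, cut at about 10% in these data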;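 further: 0% = DMSO wells and 100% = sodium butyrate wells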
hcDAF-12 act: activates DAF-12 receptor from parasite H. contortus. HEK293 hcDAF-12 lit1-tk-luc reporter, luminescence; 0% DMSO, 100% Δ7-dafachronic acid. actives 1.4% (n = 370,000). activation, % at 6.8 µM;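 active means activation above the mean of all tested compounds plus 3 SD, cut at about 5.5% in these data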;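 further: 100% = response to 3 µM Δ7-dafachronic acid high control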
DAX1 inh-1: inhibitors of DAX1 repression of SF-1 activated StAR promoter; HEK293T StAR-luciferase reporter, SF-1/DAX-1 repression relief; inhibition, % at 6.8 µM; actives 1.1% (n = 370,000); AID 652010;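 active means inhibition above the mean over all tested compounds plus 3 SD, cut at about 3.6% in these data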;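 further: 0% = DAX-1 cells with DMSO and 100% = cells lacking DAX-1 with DMSO; higher inhibition means more luminescence from relief of DAX-1 repression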
ssDAF12 agonist: activates DAF-12 receptor from parasite S. stercoralis. HEK293 ssDAF-12/GRIP1 lit1-tk-luc reporter, luminescence; % of 3 µM dafachronic acid response. activation, % at 6.8 µM. actives 1% (n = 370,000);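 active means activation above the mean over all tested compounds plus 3 SD, cut at about 0.9% in these data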;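 further: 0% = DMSO-only wells and 100% = 3 µM delta7-dafachronic acid wells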
DAX1 inh-2: inhibits human nuclear receptor DAX1; P51843; HEK293 Gal4-DAX1 luciferase reporter, luminescence; inhibition, % at 6.75 µM; actives 0.99% (n = 340,000); AID 504766;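 active means inhibition above the mean over all tested compounds plus 3 SD, cut at about 4.2% in these data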;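 further: 0% = DAX1-transfected cells with DMSO and 100% = empty-vector control cells with DMSO; inhibition shows as a rise in luminescence from relieved DAX1 repression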
Target sequence (P51843 207-470 limits assumed): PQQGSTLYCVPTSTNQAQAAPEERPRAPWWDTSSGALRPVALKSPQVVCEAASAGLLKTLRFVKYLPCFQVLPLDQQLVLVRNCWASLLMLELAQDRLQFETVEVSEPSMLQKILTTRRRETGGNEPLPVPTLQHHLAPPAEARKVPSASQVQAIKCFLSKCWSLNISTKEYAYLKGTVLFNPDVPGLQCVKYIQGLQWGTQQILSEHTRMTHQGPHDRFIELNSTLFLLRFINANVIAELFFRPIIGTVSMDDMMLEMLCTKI
SMARCA2 act conf: SMARCA2 activation, confirmation screen | shares compounds with SMARCA2 activ | actives 30% (n = 3,500) | activation, % at 9.1 µM | AID 652260 | MG213 cells, MMTV-luciferase with dexamethasone, luminescence, overnight; MG213 cells expressing E1A, Rb sequestered; DMSO wells 0%, reference activator 100%;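 active means activation above its plate's cutoff, the mean activation of tested wells plus 3 SD, cut at about 7.9% in these data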
VP16 Luc act: activates GAL4-VP16 luciferase, flagging SMARCA2 activator hits; actives 41% (n = 3,500); shares compounds with SMARCA2 activ; HEK293 GAL4-VP16 pG5luc reporter, luciferase luminescence; scaled: DMSO wells 0%, SAHA wells 100%; AID 686939; activation, % at 9.1 µM;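 active means activation above the solvent-only control well mean plus 3 SD, averaged across control plates, cut at about 5.2% in these data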
Active calls of the source: *; x = not tested or not shown.

SMILES	SMARCA2 activ	hgDAF-12 ag	hcDAF-12 act	DAX1 inh-1	ssDAF12 agonist	DAX1 inh-2	SMARCA2 act conf	VP16 Luc act
Cn1cc(S(=O)(=O)Cc2ccc(F)cc2)c2ccccc21	8.2*	-5	-1	0	-2	1	-3	0
O=C(NC1CC1)c1cccc(NC(=O)C2CCCCC2)c1	8.1*	4	0	3	0	0	0	1
O=C(COc1ccccc1)NCCSc1ccccc1	9.4*	4	1	1	0	0	10*	7.7*
CC1CCN(S(=O)(=O)c2ccc3nc(-c4ccccn4)cc(C(=O)NCCN(C)Cc4ccccc4)c3c2)CC1	8.3*	-1	-1	-1	-1	0	27*	0
Cc1ccc(/C=N/NC(=O)Nc2ccccc2)o1	8.2*	11*	4	2	0	2	12*	10*
CC(C)N(Cc1nccn1C)C(=O)CC1C(=O)NCCN1Cc1ccc(F)cc1 (stereo unspecified)	0	2	1	-2	-2	0	x	x
CCOC(=O)N1Cc2cc3ccccc3nc2C1	8.9*	9	4	2	0.9*	3	8	10*
CCN(CCC(=O)Nc1cc([N+](=O)[O-])ccc1OC)Cc1ccccc1	9.7*	1	3	-1	-2	0	-2	0
COc1ccc(O)c(/C=N/NC(=S)Nc2cccnc2)c1	0	2	0	-1	-2	-1	x	x
Cc1ccccc1OCC(=O)NC1=NCCS1	9.0*	9	5	2	-1	0	7	12*
COc1ccc(CCNC(=O)C(=O)NCC2OCCN2C(=O)c2ccc(Cl)cc2)cc1OC (stereo unspecified)	9.5*	-2	-1	1	-1	0	0	1
COc1ccc(-c2nc3c(s2)CN(S(C)(=O)=O)CC3)cc1OC	6	1	1	0	-1	2	x	x
COC(C[C@H]1O[C@@H]1[C@H](O)COCc1ccccc1)OC	-2	2	2	0	-2	1	x	x
COC(=O)c1sc(NC(=O)CSc2nc3cccnc3n2C2CCCCC2)nc1C	-2	-1	1	1	-1	1	x	x
NC(=O)C1CC(=O)N(c2ccc(OCc3ccc(Cl)cc3Cl)cc2)C1 (stereo unspecified)	3	2	-1	0	-1	-1	x	x
CC(C)(C)c1nnc(NC(=O)c2ccc3c(c2)OCO3)s1	10*	10	4	2	0	3	8.4*	6.4*
CC(C(=O)c1ccccc1)[n+]1cccc(C(N)=O)c1 (stereo unspecified)	-2	0	-1	0	-2	-1	x	x
CN(C)C(=O)CSc1nnc2sc3ccccc3n12	1	3	0	0	-1	2	x	x
COC(=O)CN1C(=O)[C@H]2[C@@H](c3ccc(C)o3)N3C(=O)CN(Cc4ccccn4)C(=O)[C@@]3(C)[C@H]2C1=O	1	1	0	0	-1	3	x	x
COc1ccc(C(c2nnnn2C(C)(C)C)N2CCN(c3nc4ccccc4s3)CC2)cc1 (stereo unspecified)	9.2*	1	2	0	-1	3	-1	1
C/C(=C\c1ccccc1)C(=O)Nc1nc2ccc([N+](=O)[O-])cc2s1	-1	4	-3	-1	-1	0	x	x
CC[C@@H](C)[C@@H]1CN([C@@H](C)CN2CCC[C@H]2CN2C(N)=NC[C@@H]2Cc2ccccc2)C(=N)N1CCCC1CCCC1	1	1	0	0	-2	0	x	x
O=C1Nc2c(ccc(Cl)c2Cl)C(=O)C1(F)c1ccccc1 (stereo unspecified)	8.3*	1	1	1	-1	1	-3	0
NC(=S)c1ncc(C(F)(F)F)cc1Cl	8.6*	0	0	0	-2	1	-3	1
CCc1nnc(NC(=O)Nc2ccccc2OC)s1	5	4	3	1	-2	2	x	x
SMILES	SMARCA2 activ	hgDAF-12 ag	hcDAF-12 act	DAX1 inh-1	ssDAF12 agonist	DAX1 inh-2	SMARCA2 act conf	VP16 Luc act
COc1ccccc1NS(=O)(=O)c1cc(NC(=O)C(C)NC(N)=O)ccc1N1CCCC1 (stereo unspecified)	0	1	0	1	-1	0	x	x
Cc1ccc(OCC(=O)NCCO)cc1C	10*	1	0	0	-2	0	1	5
CCOc1nnc(C)c2c(C)n(-c3cccc(OC)c3)nc12	1	0	-2	0	-1	-1	x	x
CCOC(=O)c1cccc(-c2c(-c3ccccc3)ncc3cc(OC)c(OC)cc23)c1	12*	4	-1	0	-1	1	11*	5.8*
COc1cccc(N2CCN(CC(=O)Nc3nc4c(s3)CC(C)CC4)CC2)c1 (stereo unspecified)	-2	0	-1	-1	-1	-1	x	x
Brc1cccc(-c2nc3c4ccccc4ccn3c2CC2CCCCC2)c1	0	2	5	3	0	x	x	x
CCOC(=O)N1CCC(NC(=O)c2ccc(Cl)cc2)CC1	-6	0	2	0	-1	1	x	x
COc1ccc(NC(=O)Nc2cc(C)ccc2OC)cc1	0	2	-2	0	-2	0	x	x
COc1ccc([C@@H]2CC=C(C(=O)O)[C@H](c3ccc(C)cc3)N2S(=O)(=O)c2ccc(C)cc2)cc1OC	-5	-1	-1	1	-1	0	x	x
O=C(CN1C(=O)NC2(CCc3ccccc32)C1=O)NCC(=O)Nc1ccc(F)cc1 (stereo unspecified)	8.2*	6	-1	1	-1	0	-4	2
O=C(c1ccco1)N1CCN(c2ccc(F)cc2)CC1	18*	4	1	2	-2	-1	2	5.8*
O=c1c2ccccc2sn1-c1ccc(S(=O)(=O)N2CCCC2)cc1	0	-3	-1	0	-1	1	x	x
COc1ccc(CN2CCN(C(=O)c3ccc4nc(N5CCOCC5)sc4c3)CC2)c(OC)c1OC	1	1	-2	0	-2	-1	x	x
c1ccc(-c2nnc(-c3ccncc3)o2)cc1	-1	3	2	1	-1	0	x	x
O=C(c1cccc(NC2=NC3CS(=O)(=O)CC3S2)c1)N1CCN(c2ccc(F)cc2)CC1 (stereo unspecified)	8.2*	0	-1	1	-2	1	5	0
COc1cc2nc(N(CCCN(C)C)C(=O)c3ccc(S(=O)(=O)N4CCc5ccccc54)cc3)sc2cc1OC	3	-1	1	3	0	0	x	x
Nc1c(C(=O)NCc2ccc3c(c2)OCO3)nnn1Cc1cccc(F)c1	-2	2	0	1	-2	-1	x	x

Screening results from PubChem.
